Assay [1] in a line: small molecules captured by biotinylated probe aFSTL3 – biochemical, small-molecule microarray, fluorescence 635/667, stem cell growth factor project, primary screen (AID 1064).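 Note: measures binding of the biotinylated anti-FSTL3 antibody to printed compounds.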 The following applies: higher = more signal.
A short description of assay [2]: binders from COS7 lysate, DM2A8 probe, primary screen, torsin A project, cell lysate, small-molecule microarray, fluorescence 635/667 (AID 1065). The following applies: higher = more signal, COS7 lysate expressing mutant human TOR1A.
Assay [3] can be described thus: small molecules captured by biotinylated probe aFGF2 – biochemical, small-molecule microarray, fluorescence 635/667, stem cell growth factor project, primary screen (AID 1067).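 Note: measures binding of biotinylated aFGF2 protein to printed compounds on slides; z-score merges feature fluorescence and signal-to-noise across triplicate slides.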 Conditions: higher = more signal.
The nature of assay [4]: small molecules captured by biotinylated probe aFGF10 – biochemical, small-molecule microarray, fluorescence 635/667, stem cell growth factor project, primary screen (AID 1071).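 Note: score merges 667 nm spot intensity and signal to noise from triplicate slides.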 Conditions: higher = more signal.
In assay [5] the target is Neurogenic locus notch homolog protein 2 (Homo sapiens) (UniProt Q04721). In words: small molecules binding Notch2 protein – biochemical, small-molecule microarray, 635 nm fluorescence, stem cell growth factors, primary screen (AID 1073). Conditions: higher = more signal.
In assay [6] the target is Pro-neuregulin-1, membrane-bound isoform (Homo sapiens) (UniProt Q02297). In words: small molecules binding neuregulin-1 protein – biochemical, small-molecule microarray, fluorescence 635/667, psychiatric disease protein project, primary screen (AID 1075).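 Note: score combines 667 nm spot fluorescence with signal to noise.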 Conditions: NRG1 binding, 635 nm fluorescence, higher = more signal.
Assay [7] has as its system Neuregulin-1 EGF-like domain. Kind of assay: small molecules binding NRG1 EGF domain – biochemical, small-molecule microarray, 635 nm fluorescence, primary screen (AID 1081).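 Note: binding of the protein to compounds printed on small-molecule microarray slides.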 The following applies: higher = more signal.
A short description of assay [8]: FRG1 expression reporter modulators in myotubes – cell-based, C2C12 myotubes, firefly/Renilla luciferase, luminescence, FRG1 inhibition for FSHD, primary screen (AID 1084). The following applies: FRG1 promoter luciferase, higher = more signal, called active from +8 up or from −8 down.
The nature of assay [9]: small molecules captured by biotinylated probe aFST – biochemical, small-molecule microarray, fluorescence 635/667, stem cell growth factor project, primary screen (AID 1086).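 Note: score merges 667 nm fluorescence with signal-to-noise of each printed compound spot.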 Conditions: higher = more signal.
A short description of assay [10]: binders of probe aHhip on microarray, primary screen, stem cell growth factor project, biochemical, small-molecule microarray, fluorescence 635/667 (AID 1087).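 Note: score merges spot fluorescence at 667nm with spot signal to noise ratio.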 The following applies: higher = more signal.

Activity calls are given as the source filed them.

In PubChem BioAssay one finds composite z-score and z-score data, which are given here for 17 compounds.

Neurogenic locus notch homolog protein 2 (Homo sapiens), sequence (Q04721 whole entry, looked up, canonical isoform): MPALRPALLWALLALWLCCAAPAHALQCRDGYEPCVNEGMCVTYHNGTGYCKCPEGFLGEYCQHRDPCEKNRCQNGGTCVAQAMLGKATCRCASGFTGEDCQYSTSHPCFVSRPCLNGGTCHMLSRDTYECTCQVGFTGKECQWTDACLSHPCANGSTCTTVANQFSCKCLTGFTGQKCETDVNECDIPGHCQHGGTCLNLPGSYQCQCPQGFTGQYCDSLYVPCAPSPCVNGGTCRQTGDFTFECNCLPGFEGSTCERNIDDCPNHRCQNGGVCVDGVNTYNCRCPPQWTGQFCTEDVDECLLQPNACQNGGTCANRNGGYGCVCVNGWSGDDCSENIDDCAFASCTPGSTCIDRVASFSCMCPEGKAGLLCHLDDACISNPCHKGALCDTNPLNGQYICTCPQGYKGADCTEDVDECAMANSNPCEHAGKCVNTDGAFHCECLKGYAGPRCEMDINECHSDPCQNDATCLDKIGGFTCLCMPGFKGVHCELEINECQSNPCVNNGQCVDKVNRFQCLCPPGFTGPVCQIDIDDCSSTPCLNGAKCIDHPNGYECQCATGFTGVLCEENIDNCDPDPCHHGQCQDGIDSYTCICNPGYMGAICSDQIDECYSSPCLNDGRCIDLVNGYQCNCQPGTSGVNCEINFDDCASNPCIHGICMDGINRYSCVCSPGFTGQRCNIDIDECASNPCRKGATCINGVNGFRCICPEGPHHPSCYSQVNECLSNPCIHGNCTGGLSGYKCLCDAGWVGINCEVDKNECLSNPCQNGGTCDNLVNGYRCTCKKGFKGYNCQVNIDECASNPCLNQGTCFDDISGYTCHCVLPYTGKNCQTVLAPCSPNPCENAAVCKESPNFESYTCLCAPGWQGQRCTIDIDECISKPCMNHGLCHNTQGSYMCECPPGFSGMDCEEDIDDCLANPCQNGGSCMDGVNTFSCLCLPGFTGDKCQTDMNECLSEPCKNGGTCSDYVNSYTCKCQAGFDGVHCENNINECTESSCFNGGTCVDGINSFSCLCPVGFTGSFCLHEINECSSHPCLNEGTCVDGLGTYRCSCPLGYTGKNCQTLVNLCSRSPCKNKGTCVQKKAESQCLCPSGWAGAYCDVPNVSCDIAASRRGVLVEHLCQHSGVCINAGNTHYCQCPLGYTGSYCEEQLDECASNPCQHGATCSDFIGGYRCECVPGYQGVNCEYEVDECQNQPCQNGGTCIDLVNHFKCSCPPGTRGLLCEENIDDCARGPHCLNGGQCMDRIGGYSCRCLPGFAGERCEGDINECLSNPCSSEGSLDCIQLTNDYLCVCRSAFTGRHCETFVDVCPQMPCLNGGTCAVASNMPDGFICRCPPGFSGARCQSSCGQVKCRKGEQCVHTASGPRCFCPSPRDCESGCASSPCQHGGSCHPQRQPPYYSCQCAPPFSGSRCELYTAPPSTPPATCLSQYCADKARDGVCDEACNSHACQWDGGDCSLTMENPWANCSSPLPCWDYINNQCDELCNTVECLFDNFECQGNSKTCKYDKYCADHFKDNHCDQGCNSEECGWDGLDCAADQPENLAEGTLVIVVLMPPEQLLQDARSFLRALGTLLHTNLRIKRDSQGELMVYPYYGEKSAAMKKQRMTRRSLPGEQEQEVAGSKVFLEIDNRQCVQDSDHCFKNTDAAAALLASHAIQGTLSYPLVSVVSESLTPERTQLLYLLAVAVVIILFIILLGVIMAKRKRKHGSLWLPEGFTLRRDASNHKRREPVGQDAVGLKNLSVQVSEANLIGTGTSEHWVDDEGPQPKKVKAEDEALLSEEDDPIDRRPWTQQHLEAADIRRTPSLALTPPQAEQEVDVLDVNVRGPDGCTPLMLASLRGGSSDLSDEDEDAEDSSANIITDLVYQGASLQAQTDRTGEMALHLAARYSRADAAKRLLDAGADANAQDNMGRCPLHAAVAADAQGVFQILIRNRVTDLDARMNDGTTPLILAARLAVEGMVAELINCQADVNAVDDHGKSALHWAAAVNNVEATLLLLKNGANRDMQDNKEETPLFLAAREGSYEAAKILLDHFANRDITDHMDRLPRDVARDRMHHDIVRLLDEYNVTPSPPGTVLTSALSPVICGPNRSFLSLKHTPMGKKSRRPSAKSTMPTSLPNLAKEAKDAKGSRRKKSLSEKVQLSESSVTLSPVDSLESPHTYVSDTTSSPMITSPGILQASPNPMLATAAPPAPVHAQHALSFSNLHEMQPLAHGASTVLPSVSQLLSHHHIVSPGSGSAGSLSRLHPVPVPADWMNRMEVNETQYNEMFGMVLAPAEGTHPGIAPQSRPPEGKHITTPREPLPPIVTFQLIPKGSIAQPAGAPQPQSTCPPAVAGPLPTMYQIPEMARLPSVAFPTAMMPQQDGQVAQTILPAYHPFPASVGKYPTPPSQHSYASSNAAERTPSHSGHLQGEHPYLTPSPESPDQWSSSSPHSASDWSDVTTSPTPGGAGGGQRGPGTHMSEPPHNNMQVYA
Pro-neuregulin-1, membrane-bound isoform (Homo sapiens), sequence (Q02297 whole entry, looked up, the tested form may be a part, canonical isoform): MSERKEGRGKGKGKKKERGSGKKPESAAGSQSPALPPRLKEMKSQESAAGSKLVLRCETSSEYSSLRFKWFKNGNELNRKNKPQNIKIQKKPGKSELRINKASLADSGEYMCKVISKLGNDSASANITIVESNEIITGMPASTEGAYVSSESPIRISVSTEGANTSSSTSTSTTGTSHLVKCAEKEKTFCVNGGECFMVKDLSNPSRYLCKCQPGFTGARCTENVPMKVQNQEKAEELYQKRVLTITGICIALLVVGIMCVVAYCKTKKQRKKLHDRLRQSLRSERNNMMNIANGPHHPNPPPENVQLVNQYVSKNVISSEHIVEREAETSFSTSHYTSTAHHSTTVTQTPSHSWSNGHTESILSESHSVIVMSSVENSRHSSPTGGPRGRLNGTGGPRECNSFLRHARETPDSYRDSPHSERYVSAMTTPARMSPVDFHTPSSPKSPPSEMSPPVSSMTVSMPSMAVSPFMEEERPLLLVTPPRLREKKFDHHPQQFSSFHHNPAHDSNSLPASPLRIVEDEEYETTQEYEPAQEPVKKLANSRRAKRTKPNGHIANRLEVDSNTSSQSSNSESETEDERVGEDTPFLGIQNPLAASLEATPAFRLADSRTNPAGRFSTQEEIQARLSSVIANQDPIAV

With `CO[C@@H]1C=CCC(=O)N[C@@H](C)C(=O)OC[C@@H](OC)[C@H](C)CCCC(=O)OC[C@H]1C`, the composite z-score is -0.198 in assay [1]; 2.55 in assay [2]; -0.129 in assay [3]; 0.361 in assay [4]; 0.0208 in assay [5]; -0.677 in assay [6]. For the same compound, the composite z-score in assay [7] is -0.951; in [9] it was -0.331; in [10], 0.176. In addition, in assay [8], the z-score is 0.313 (inactive).
With `CCCNC(=O)OC[C@H]1O[C@H](CCON=C(C)CCN2CCCc3nc(C)c(C)cc32)C=C[C@@H]1Oc1ccc(OC)cc1`, the composite z-score in assay [1] is -0.0324; in [2], -0.0773; in assay [3] it was -0.0611; in assay [4] it was 0.552; in assay [5] it was 0.661; in assay [6] it was 0.639. Moreover, the composite z-score in assay [7] was 0.685; in assay [9], 0.504; in assay [10], -0.0994. The z-score in assay [8] was -0.46 (inactive).
Regarding `O=C1[C@H]2[C@H]3[C@H](O)[C@H](O)CC(=NOCc4ccccc4)[C@@H]3CC[C@H]2C(=O)N1C[C@@H]1CCCO1`, the composite z-score in assay [1] is -0.278; in assay [2] it was -0.22; in assay [3], -0.116; in [4], -0.125; in [5], 0.176; in [6], 0.0461. For the same compound, the values for the composite z-score in [7], in assay [9] and in assay [10] were -0.288, 0.271 and -0.27, respectively. Further, in [8], the z-score was 1.36 (inactive).
Regarding `COC(=O)CC=C[C@@H](C)[C@@H](C=NO[C@H](C)c1cn([C@@H]2COC[C@H]2O)nn1)NS(=O)(=O)c1ccc(C)cc1`, the composite z-score in assay [1] is -0.279; in assay [2] it was 0.612; in assay [3] it was -0.0027; in assay [4] it was 0.575; in assay [5] it was 0.283; in [6], 0.0806. Also, the results for the composite z-score in assay [7], in assay [9] and in assay [10] were 0.928, 0.374 and -0.166, respectively. Further, the z-score in assay [8] was -1.24 (inactive).
Take `CC(C)(C)N1C(=O)[C@H]2[C@H]3[C@H](O)[C@H](O)CC(=O)[C@H]3CC[C@H]2C1=O`: the composite z-score in assay [1] is -0.635; in [2], 1.21; in assay [3] it was -0.107; in [4], 0.295; in assay [5], 0.967; in assay [6], 0.354. Also, the composite z-score is 0.725 in assay [7], 0.115 in [9] and -0.134 in assay [10]. The z-score in assay [8] is -0.0954 (inactive).
For `CC(C)CCN1CCc2nc(COc3ccccc3)c3c(c2C1)CO[C@@H](C)C3`, the composite z-score is 0.188 in assay [1]; 0.369 in assay [2]; -0.0819 in assay [3]; 0.0995 in [4]; -0.0065 in assay [5]; 0.385 in [6]. For the same compound, the figures for the composite z-score in assay [7], in assay [9] and in assay [10] were 0.135, 0.138 and 0.0623, respectively. For the same compound, the z-score in assay [8] is 0.0476 (inactive).
`C[C@@H](c1ccccc1)N1C(=O)[C@H]2[C@H]3[C@H](O)[C@H](O)CC(=NO[C@@H]4O[C@H](CO)[C@@H](O)[C@H](O)[C@H]4O)[C@H]3CC[C@H]2C1=O`: the composite z-score in assay [1] is -0.528; in assay [2], -0.0577; in [3], -0.0291; in assay [4] it was 0.303; in [5], 0.473; in [6], 0.0437. Moreover, the composite z-score is 0.343 in assay [7], 0.0934 in assay [9] and -0.0383 in assay [10]. For the same compound, the z-score in assay [8] was -0.412 (inactive).
Take `CCc1cc2c(nc1CC)CCN(CCC(C)=NO[C@H](C)c1cn([C@H](CO)Cc3ccccc3)nn1)C2`: the composite z-score is 0.111 in assay [1]; 0.985 in assay [2]; -0.0154 in [3]; 0.0116 in assay [4]; -0.0913 in assay [5]; 0.107 in assay [6]. Besides, the values for the composite z-score in assay [7], in assay [9] and in assay [10] were 0.595, -0.129 and -0.249, respectively. In assay [8], the z-score is 0.834 (inactive).
Regarding `CCO[C@H](c1cc(OC)cc([N+](=O)[O-])c1OC)[C@H](C)C=CCC(=O)OC`, the composite z-score in [1] is -0.413; in assay [2], 0.13; in assay [3] it was -0.22; in [4] it was -0.0567; in [5], -0.3; in [6], -0.264. Besides, the composite z-score in [7] is -0.997; in assay [9], -0.185; in assay [10], -0.479. Moreover, the z-score in assay [8] is 0.157 (inactive).
In the case of `O=C1CCCC=C1C(O)CCCCBr` (stereo not given), the composite z-score was 0.383 in [1]; -0.0756 in assay [2]; -0.0695 in assay [3]; 0.0586 in [4]; 0.948 in assay [5]; 0.932 in assay [6]. In addition, the composite z-score in assay [7] is 0.0079; in [9], 0.227; in [10], -0.0994. The z-score in assay [8] was 6.9 (inactive).
In the case of `COC(=O)CC=C[C@@H](C)[C@H](OCc1cccc(-c2ccccc2)c1)C1CCCCC1`, the composite z-score was -0.131 in assay [1]; 0.0473 in [2]; -0.174 in assay [3]; -0.208 in assay [4]; 0.813 in [5]; 0.654 in assay [6]. The results for the composite z-score in [7], in assay [9] and in assay [10] were 0.359, -0.48 and 0.189, respectively. The z-score in [8] is 1.38 (inactive).
With `CC(C)=NOC[C@@H](C)[C@H](OCc1ccccc1)C(C)C`, the composite z-score in assay [1] was 0.245; in [2] it was -0.381; in assay [3] it was -0.147; in assay [4], -0.303; in assay [5] it was -0.885; in assay [6], -0.277. The composite z-score in assay [7] is -0.372; in assay [9], -0.21; in assay [10], 0.163. Also, the z-score in assay [8] was 0.755 (inactive).
Turning to `CCOC(=O)[C@H](CC(C)C)NC(=O)CCC1CC(OC(=O)NCc2ccc3c(c2)OCO3)CC2(CCCC(COC(=O)NCC3CCCCC3)O2)O1` (stereo not given in full), the composite z-score in assay [1] is -0.203; in assay [2] it was 1.06; in assay [3], -0.11; in [4] it was 0.443; in assay [5], 0.6; in assay [6] it was 0.292. Moreover, the values for the composite z-score in assay [7], in [9] and in assay [10] were 1.02, 0.293 and -0.255, respectively. Besides, the z-score in [8] was 0.807 (inactive).
For `CSCC[C@@H]1NC(=O)CC=C[C@@H](C)COC(=O)[C@@H](C)COC1=O`, the composite z-score in assay [1] was -0.324; in assay [2], 2.62; in assay [3], -0.144; in [4], -0.456; in assay [5], -0.239; in assay [6], -1.21. The composite z-score in [7] was 0.129; in [9] it was -0.485; in assay [10] it was -0.391. The z-score in assay [8] is -0.371 (inactive).
`C[C@H]1CC[C@H]2C(=O)O[C@H](COc3ccc(C(C)(C)C)cc3)CN2[C@@H]1c1ccc(Br)cc1`: the composite z-score was -0.135 in [1]; 0.169 in [2]; -0.053 in assay [3]; -0.0634 in assay [4]; -0.0332 in [5]; 0.724 in assay [6]. The composite z-score is -0.536 in [7], 0.125 in assay [9] and -0.371 in assay [10]. Further, the z-score in [8] is -0.0935 (inactive).
Take `COC(=O)[C@H](C)NC(=O)CCC1CC(OC(=O)NCCc2ccc(F)cc2)CC2(CCCC(COC(=O)NCc3cccc(C(F)(F)F)c3)O2)O1` (stereo not given in full): the composite z-score in assay [1] is -0.632; in assay [2], 0.041; in [3], -0.0265; in assay [4], 0.624; in assay [5] it was 1.36; in [6], 0.0829. Further, the composite z-score in assay [7] is 0.729; in assay [9], 0.829; in assay [10], -0.0645. The z-score in assay [8] is 0.286 (inactive).
On to `O=c1n(-c2ccccc2)c(=O)n2n1CC[C@@H]1C(=NOCc3ccccc3)[C@H]3O[C@H]3[C@@H](O)[C@@H]12`, for which the composite z-score in assay [1] was -0.489; in assay [2], -0.285; in [3] it was -0.0494; in assay [4], 0.472; in assay [5], -0.267; in assay [6], -0.0644. For the same compound, the figures for the composite z-score in assay [7], in [9] and in assay [10] were -0.338, -0.0869 and -0.284, respectively. For the same compound, the z-score in assay [8] was -0.354 (inactive).
